An excerpt weighted towards active compounds, which were near 8.1% of everything screened.
ELG1 repair inh = ELG1-dependent DNA repair inhibition; HEK293T ELG1-luciferase reporter, luminescence, 16 h; DNA damage induced by 5-fluorouridine; 330,000 tested, 2.3% active; Potency, µM (titrated, usually from 46.1 µM), actives largely listed as inhibitors; also: nearly all actives have a fitted effect of over 55% in size
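5-Fluorouridine DNA damage + compound/DMSO, 2,000 cells/well, 16 h, 37 °C/5% CO2. ONE-Glo, 30 min RT, luminescence. Readout = decrease in reporter signal.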
KB-3-1 tox = KB-3-1 parental cell cytotoxicity; 400,000 tested, 1.4% active; AID 1347075; KB-3-1 viability, CellTiter-Glo ATP luminescence, 72 h; Potency, µM (series often up to 46.1 µM), most hits filed as cytotoxic; also: nearly all actives have a fitted effect of over 60% in size
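KB-3-1 parental drug-naive adenocarcinoma cells in DMEM/10% FBS, incubated 72 h at 37 C with pin-transferred compounds across a concentration series. Viability by CellTiter-Glo luminescence; concentration-response curves fitted after normalization.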
KB-V1 cytotox = kills drug-selected multidrug resistant KB-V1 cells; KB-V1 MDR cells viability, CellTiter-Glo, 72 h; Potency, µM (series often up to 46.1 µM), most hits filed as cytotoxic; 400,000 tested, 3.4% active; AID 1347076; also: nearly all actives have a fitted effect of over 60% in size
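In this primary screen, KB-V1 cells overexpressing P-gp are incubated with library compounds (lowest to highest concentration) for 72 h at 37 degrees C before a luminescent ATP viability read.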
SW480 rerep = inducers of DNA re-replication in SW480 colon cancer cells | SW480 DNA re-replication, Hoechst DNA content imaging, 48 h | Potency, µM (series often up to 46.1 µM), most hits filed as activators | 340,000 tested, 1.8% active; also: nearly all actives have a fitted effect of over 55% in size
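Cells (250 per well) received 23 nL compound or DMSO by pin tool and were kept 48 hr at 37 C, 5% CO2. Nuclei were then stained with Hoechst for 40 min and scanned for DNA content.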
MCF10A rereplic = inducers of DNA re-replication in MCF 10A breast cells; Potency, µM (titrated, usually from 46.1 µM), actives largely listed as activators; MCF 10A DNA re-replication, Hoechst nuclear intensity, 48 h; 350,000 tested, 2.9% active; also: nearly all actives have a fitted effect of over 50% in size
Each line names hits and unclear results; the compound was inactive in the other large screens; ! = repeats disagree. Calls follow the shape of the dose curve; as a rule, active = well fitted curve in the direction sought with a large enough effect; inconclusive = small, poorly fitted or top-dose-only effect, or another doubt; inactive = no such curve, though single readings can be large; an effect the other way counts as inactive or inconclusive.

Cc1ccc(C2CC(c3ccccc3)=NN2C(=S)Nc2ccccc2)o1 (centres undefined)	ELG1 repair inh inconclusive, KB-3-1 tox 5.8µM, KB-V1 cytotox 5.2µM, SW480 rerep 12µM, MCF10A rereplic 5.2µM
CCOc1ccc(CNC(=O)C2CCN(C3=NS(=O)(=O)C(c4ccc(C)cc4)=C3CC)CC2)cc1	none (no result: ELG1 repair inh, SW480 rerep, MCF10A rereplic)
CC(C)c1ccc(/C=C/C(=O)N2CCCCCC2)cc1	ELG1 repair inh inconclusive, MCF10A rereplic 23µM
Cc1ccccc1Cn1nc(C)c(NC(=O)c2sc3ccccc3c2Cl)c1C	ELG1 repair inh 26µM, KB-3-1 tox inconclusive, KB-V1 cytotox 13µM, MCF10A rereplic inconclusive
C=CCNc1oc(/C=C/c2ccccc2)nc1C#N	ELG1 repair inh inconclusive, KB-V1 cytotox 18.4µM, SW480 rerep 20.6µM, MCF10A rereplic 8.2µM
O=[N+]([O-])c1ccc(OCC(O)CNC2CCCC2)cc1 (centres undefined)	none
COc1ccc(/C=N/NC(=O)Nc2cccc3nsnc23)c(OC)c1	SW480 rerep inconclusive, MCF10A rereplic inconclusive
C/C(=N/NC(=O)c1cccc(Br)c1)C1CC2CCC1C2 (centres undefined)	KB-V1 cytotox inconclusive
Cc1ccccc1NC(=O)c1ccc(CN2CCc3ccccc3C2)cc1	ELG1 repair inh inconclusive, KB-3-1 tox 10µM, KB-V1 cytotox inconclusive, MCF10A rereplic inconclusive
CCC(=O)Nc1ccc(-c2ccc(NC(=O)CC)c(OC)c2)cc1OC	ELG1 repair inh inconclusive, SW480 rerep inconclusive
O=c1cc(N2CCCCC2)c(-c2ccccc2)nn1Cc1ccc(Cl)cc1	ELG1 repair inh inconclusive, KB-3-1 tox inconclusive, KB-V1 cytotox inconclusive, SW480 rerep inconclusive, MCF10A rereplic 16µM
Cc1ccc(S(=O)(=O)N2CCN(CC(=O)NC3CCCc4ccccc43)CC2)cc1C (centres undefined)	ELG1 repair inh inconclusive, KB-3-1 tox inconclusive, KB-V1 cytotox inconclusive, SW480 rerep inconclusive
CC1=CCC2C(=O)N(c3cccc(C(=O)NCc4ccccc4)c3)C(=O)C2C1 (centres undefined)	MCF10A rereplic inconclusive
COc1ccc(Cn2c(N)c(C#N)c3nc4ccccc4nc32)cc1	KB-V1 cytotox inconclusive, SW480 rerep 9.2µM, MCF10A rereplic 7.3µM
CCSc1ncc(Cl)c(C(=O)N(Cc2ccccc2Cl)C2CCS(=O)(=O)C2)n1 (centres undefined)	none (no result: ELG1 repair inh, SW480 rerep, MCF10A rereplic)
COc1cc(/C=C(\C#N)c2nc3ccc(C)cc3[nH]2)ccc1OC(C)C	none (no result: ELG1 repair inh, SW480 rerep, MCF10A rereplic)
CSc1ccccc1NC(=S)N/N=C/c1cccn1Cc1ccc(F)cc1	ELG1 repair inh inconclusive, KB-V1 cytotox inconclusive, MCF10A rereplic inconclusive
c1csc(-c2cc(N3CCCCC3)c3ccccc3n2)c1	MCF10A rereplic 20.6µM
CCCOc1ccc(C(=O)Nc2ccc(-c3cc4ccccc4oc3=O)c(C)c2)cc1	KB-3-1 tox 10µM, KB-V1 cytotox inconclusive (no result: ELG1 repair inh, SW480 rerep, MCF10A rereplic)
COC(=O)c1cc(COc2ccc3oc(C)c(C(=O)OC(C)C)c3c2)c(C)o1	KB-3-1 tox inconclusive, KB-V1 cytotox inconclusive, MCF10A rereplic inconclusive
Cc1ccc(CN2CCN(CC(=O)NCCCN3CCN(c4ccc(F)cc4)CC3)C2=O)cc1	ELG1 repair inh inconclusive, KB-3-1 tox 16µM
Cc1nc2c(nc1C)C(=O)c1ccccc1C2=O	KB-3-1 tox 16µM, KB-V1 cytotox 9.2µM, SW480 rerep 13µM, MCF10A rereplic 5.8µM (no result: ELG1 repair inh)
Oc1ccccc1Nc1nc(NCc2ccco2)c2ccccc2n1	ELG1 repair inh inconclusive, MCF10A rereplic inconclusive
COc1cccc(-n2c(CN3CCN(c4ccc(C)cc4)C(C)C3)nc3ccc([N+](=O)[O-])cc3c2=O)c1 (centres undefined)	ELG1 repair inh inconclusive, KB-V1 cytotox 14.6µM
Cc1ccc(S(=O)(=O)N2CCOCC2)cc1C(=O)NCCN1C(=O)S/C(=C\c2ccccc2Cl)C1=O	ELG1 repair inh 21µM, KB-3-1 tox inconclusive, KB-V1 cytotox inconclusive
c1ccc(Nc2nc(NCc3ccco3)c3ccccc3n2)cc1	ELG1 repair inh 9.2µM, KB-3-1 tox inconclusive, KB-V1 cytotox inconclusive, SW480 rerep inconclusive, MCF10A rereplic inconclusive
Cc1ccc2cc(CN(CC3CCCO3)S(=O)(=O)c3c(C)ccc4nsnc34)c(=O)[nH]c2c1 (centres undefined)	MCF10A rereplic inconclusive
CN(C)c1ccc(/C=N/NC(=O)c2ccc(CN3C(=O)c4cccc5cccc3c45)cc2)cc1	none (no result: KB-3-1 tox, KB-V1 cytotox, SW480 rerep, MCF10A rereplic)
O=C(NCCS(=O)(=O)N1CCCC1)c1ccccc1	ELG1 repair inh inconclusive

High-throughput results deposited in PubChem by National Center for Advancing Translational Sciences (NCATS).
